Test results as given in the supplement of paper PMC10849652.
Targets with a hit are over-represented here; the source holds about 7,900 in all. About 0.6% of all pairs of compound and target were hits.

Assays:
Assay in all cases: log2 fold change, soluble protein after heating vs DMSO (PISA); higher = thermal stabilisation; K562 cells, 10 uM, 30 min; active = over 0.2 and 3.5 SD of the protein, either way, in both replicates (recomputed)
[1] = compound: CC[C@@H]1C(=O)N(C)c2cnc(Nc3ccc(C(=O)NC4CCN(C)CC4)cc3OC)nc2N1C1CCCC1
In short: (§1)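 Quantification of soluble protein used TMTpro 16plex LC-MS/MS, with channel sums equalised. Samples were the supernatant after 21,000xg for 90 min of pooled aliquots from K562 cells (2×10^6 cells/mL) treated with 10 μM compound for 30 min, heated for 3 min over 48°C-58°C, and extracted in PBS with 0.5% NP-40 at 4°C. Values, from duplicates, describe thermal stability against control samples on a log2 fold-change scale.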

volasertib = compound: CC[C@@H]1C(=O)N(C)c2cnc(Nc3ccc(C(=O)N[C@H]4CC[C@H](N5CCN(CC6CC6)CC5)CC4)cc3OC)nc2N1C(C)C [volasertib]
In short: as §1

[2] = compound: CC[C@H](C)N1C=C(C2=C(C=C(C=C21)C3=CN=C(C=C3)N4CCNCC4)C(=O)NCC5=C(C=C(NC5=O)C)C)C
In short: as §1

epoxomicin = compound: CC[C@H](C)[C@@H](C(=O)N[C@@H]([C@@H](C)O)C(=O)N[C@@H](CC(C)C)C(=O)[C@]1(CO1)C)NC(=O)[C@H]([C@@H](C)CC)N(C)C(=O)C [epoxomicin]
In short: as §1

[3] = compound: CCn1c(C(=O)N(C2CC2)C2CC2)cc2c3c(ncn3C)c(Nc3cc(C)n(C)n3)nc21
In short: as §1

[4] = compound: CCn1cc(-c2ccnc3[nH]c(-c4cccc(CN(C)C)c4)cc23)c(-c2ccc(NC(=O)N(C)C)cc2)n1
In short: as §1

[5] = compound: CN(C)CC(=O)Nc1ccc2[nH]c(=O)c3ccccc3c2c1
In short: as §1

rosiglitazone = compound: CN(CCOC1=CC=C(C=C1)C[C@H]2C(=O)NC(=O)S2)C3=CC=CC=N3 (racemic) [rosiglitazone]
In short: as §1

[6] = compound: CN1C2=C(C3=C1C(=O)N(N=C3)CC4=CC(=CC=C4)N)SC(=C2)S(=O)C
In short: as §1

[7] = compound: CN1CCC(CNc2ccc3ncc(-c4cccc(OC(F)(F)F)c4)n3n2)CC1
In short: as §1

saracatinib = compound: CN1CCN(CCOc2cc(OC3CCOCC3)c3c(Nc4c(Cl)ccc5c4OCO5)ncnc3c2)CC1 [saracatinib]
In short: as §1

sotrastaurin = compound: CN1CCN(c2nc(C3=C(c4c[nH]c5ccccc45)C(=O)NC3=O)c3ccccc3n2)CC1 [sotrastaurin]
In short: as §1

alvocidib = compound: CN1CC[C@H](c2c(O)cc(O)c3c(=O)cc(-c4ccccc4Cl)oc23)[C@H](O)C1 [alvocidib]
In short: as §1

Tubastatin A = compound: CN1CCc2c(c3ccccc3n2Cc2ccc(C(=O)NO)cc2)C1 [Tubastatin A]
In short: as §1

[8] = compound: CNC(=O)C1=CC=CC=C1NC2=NC(=NC=C2Cl)NC3=C(C=C(C=C3)N4CCOCC4)OC
In short: as §1

defactinib = compound: CNC(=O)c1ccc(Nc2ncc(C(F)(F)F)c(NCc3nccnc3N(C)S(C)(=O)=O)n2)cc1 [defactinib]
In short: as §1

rucaparib = compound: CNCc1ccc(-c2[nH]c3cc(F)cc4c3c2CCNC4=O)cc1 [rucaparib]
In short: as §1

[9] = compound: CNc1nc(-c2ccc3c(N)n[nH]c3c2)cc(N2C[C@@H](C(=O)NC3CCCCC3)CC[C@H]2C)n1
In short: as §1

encorafenib = compound: COC(=O)N[C@@H](C)CNc1nccc(-c2cn(C(C)C)nc2-c2cc(Cl)cc(NS(C)(=O)=O)c2F)n1 [encorafenib]
In short: as §1

[10] = compound: COC(=O)[C@H](CCSC)NC(=O)C1=C(C=C(C=C1)NC[C@H](CS)N)C2=CC=CC=C2
In short: as §1

Measured: log2 fold change

XPNPEP1 isoform 3 (UniProt Q9NQW7)
active: [10] 0.352
inactive: [1] 0.027 | volasertib 0.049 | [2] 0.018 | epoxomicin -0.024 | [3] 0 | [4] -0.043 | [5] 0.051 | rosiglitazone 0.028 | [6] -0.064 | [7] -0.076 | saracatinib 0.002 | sotrastaurin -0.005 | alvocidib -0.076 | Tubastatin A -0.125 | [8] -0.027 | defactinib -0.07 | rucaparib -0.033 | [9] -0.012 | encorafenib -0.008

TRAPPC13 isoform 5 (UniProt A5PLN9)
Sequence of UniProt A5PLN9 (A5PLN9 whole entry, looked up): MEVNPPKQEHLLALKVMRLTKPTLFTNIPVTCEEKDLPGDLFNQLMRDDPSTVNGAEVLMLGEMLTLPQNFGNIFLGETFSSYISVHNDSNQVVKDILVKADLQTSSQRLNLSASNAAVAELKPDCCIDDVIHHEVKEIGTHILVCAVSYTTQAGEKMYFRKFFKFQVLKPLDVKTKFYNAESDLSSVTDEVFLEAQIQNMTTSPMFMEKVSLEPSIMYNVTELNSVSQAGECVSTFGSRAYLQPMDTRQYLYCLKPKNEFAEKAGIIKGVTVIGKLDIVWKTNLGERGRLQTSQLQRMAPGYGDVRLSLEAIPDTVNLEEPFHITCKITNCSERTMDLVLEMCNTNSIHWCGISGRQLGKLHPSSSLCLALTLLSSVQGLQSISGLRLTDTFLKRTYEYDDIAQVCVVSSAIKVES
inactive: [1] -0.055 | volasertib -0.34 | [2] 0.044 | epoxomicin -0.014 | [3] -0.072 | [4] -0.068 | [5] 0.078 | rosiglitazone 0.087 | [6] 0.042 | [7] -0.187 | saracatinib 0.045 | sotrastaurin -0.061 | alvocidib -0.029 | Tubastatin A 0.026 | [8] 0.04 | defactinib -0.051 | rucaparib 0.072 | [9] -0.045 | encorafenib 0.217 | [10] -0.099

VPS16 (UniProt Q9H269)
Sequence of UniProt Q9H269 (Q9H269 whole entry, looked up): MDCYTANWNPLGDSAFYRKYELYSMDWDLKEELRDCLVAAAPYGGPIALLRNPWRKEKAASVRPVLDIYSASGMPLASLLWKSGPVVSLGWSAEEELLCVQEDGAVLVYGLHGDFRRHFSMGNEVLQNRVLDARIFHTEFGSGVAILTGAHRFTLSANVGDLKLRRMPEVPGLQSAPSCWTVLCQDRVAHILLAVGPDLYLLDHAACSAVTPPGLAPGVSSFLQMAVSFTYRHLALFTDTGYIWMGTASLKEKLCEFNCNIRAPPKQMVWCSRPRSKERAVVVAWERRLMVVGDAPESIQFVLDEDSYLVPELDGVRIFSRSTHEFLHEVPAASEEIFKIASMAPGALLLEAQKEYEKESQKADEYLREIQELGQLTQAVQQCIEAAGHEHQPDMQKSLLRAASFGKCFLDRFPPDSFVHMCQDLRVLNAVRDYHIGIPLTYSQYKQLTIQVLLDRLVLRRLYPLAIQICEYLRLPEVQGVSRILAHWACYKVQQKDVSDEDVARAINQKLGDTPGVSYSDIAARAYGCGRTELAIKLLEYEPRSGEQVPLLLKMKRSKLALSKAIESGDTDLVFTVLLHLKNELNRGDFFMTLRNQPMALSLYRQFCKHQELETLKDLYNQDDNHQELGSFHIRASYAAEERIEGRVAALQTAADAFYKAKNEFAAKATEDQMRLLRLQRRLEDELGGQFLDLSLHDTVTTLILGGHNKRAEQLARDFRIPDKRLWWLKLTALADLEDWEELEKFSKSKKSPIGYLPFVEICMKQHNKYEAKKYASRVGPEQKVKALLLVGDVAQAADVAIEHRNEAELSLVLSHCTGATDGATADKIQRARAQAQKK
inactive: [1] -0.244 | [2] 0.042 | epoxomicin 0.045 | [3] 0.003 | [4] -0.072 | [5] 0.083 | rosiglitazone 0.113 | [6] 0.026 | [7] -0.316 | saracatinib 0.026 | sotrastaurin -0.171 | alvocidib -0.028 | Tubastatin A -0.001 | [8] -0.071 | defactinib -0.042 | rucaparib -0.049 | [9] -0.054 | encorafenib 0.196 | [10] -0.022
active: volasertib -0.671

VPS52 (UniProt Q8N1B4)
active: volasertib -0.383
inactive: [1] -0.107 | [2] 0.153 | epoxomicin 0.092 | [3] 0.012 | [4] 0.006 | [5] -0.021 | rosiglitazone 0.094 | [6] 0.037 | [7] -0.027 | saracatinib -0.012 | sotrastaurin -0.107 | alvocidib -0.061 | Tubastatin A 0.074 | [8] -0.047 | defactinib -0.031 | rucaparib 0.121 | [9] -0.01 | encorafenib 0.02 | [10] -0.072

WRB (UniProt O00258)
Sequence of UniProt O00258 (O00258 whole entry, looked up): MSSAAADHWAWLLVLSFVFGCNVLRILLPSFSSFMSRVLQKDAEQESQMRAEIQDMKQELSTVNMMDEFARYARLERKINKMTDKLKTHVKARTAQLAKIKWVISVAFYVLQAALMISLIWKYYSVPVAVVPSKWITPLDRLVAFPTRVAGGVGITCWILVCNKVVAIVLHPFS
inactive: [1] 0.011 | volasertib 0.057 | [2] -0.071 | epoxomicin -0.059 | [3] -0.021 | [4] -0.02 | [5] -0.024 | rosiglitazone -0.025 | [6] 0.029 | [7] -0.016 | saracatinib -0.007 | sotrastaurin 0.075 | alvocidib 0.034 | Tubastatin A -0.051 | [8] -0.048 | defactinib 0.073 | rucaparib -0.003 | [9] -0.014 | encorafenib -0.057 | [10] 0.023

UGGT1 (UniProt Q9NYU2)
inactive: [1] -0.01 | volasertib -0.058 | [2] 0.03 | epoxomicin -0.006 | [3] 0.019 | [4] 0.002 | [5] -0.024 | rosiglitazone -0.004 | [6] 0.008 | [7] 0.049 | saracatinib -0.006 | sotrastaurin -0.034 | alvocidib -0.037 | Tubastatin A 0.022 | [8] -0.005 | defactinib 0.019 | rucaparib 0.009 | [9] -0.033 | encorafenib 0.017 | [10] -0.002

VAMP7 (UniProt P51809)
Sequence of UniProt P51809 (P51809 whole entry, looked up): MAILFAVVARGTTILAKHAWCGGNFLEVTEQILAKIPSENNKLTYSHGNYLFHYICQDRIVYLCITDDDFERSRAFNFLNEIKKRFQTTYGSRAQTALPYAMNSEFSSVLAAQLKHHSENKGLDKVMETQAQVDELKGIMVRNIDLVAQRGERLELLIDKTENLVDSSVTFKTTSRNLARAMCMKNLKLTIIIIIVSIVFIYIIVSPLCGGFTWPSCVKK
inactive: [1] -0.057 | volasertib -0.019 | [2] 0.009 | epoxomicin 0.045 | [3] 0.012 | [4] -0.026 | [5] 0.014 | rosiglitazone -0.022 | [6] -0.07 | [7] -0.181 | saracatinib 0.029 | sotrastaurin 0.012 | alvocidib -0.019 | Tubastatin A -0.001 | [8] 0.03 | defactinib -0.028 | rucaparib -0.027 | [9] -0.022 | encorafenib 0.029 | [10] -0.011

VPS33B (UniProt Q9H267)
Sequence of UniProt Q9H267 (Q9H267 whole entry, looked up): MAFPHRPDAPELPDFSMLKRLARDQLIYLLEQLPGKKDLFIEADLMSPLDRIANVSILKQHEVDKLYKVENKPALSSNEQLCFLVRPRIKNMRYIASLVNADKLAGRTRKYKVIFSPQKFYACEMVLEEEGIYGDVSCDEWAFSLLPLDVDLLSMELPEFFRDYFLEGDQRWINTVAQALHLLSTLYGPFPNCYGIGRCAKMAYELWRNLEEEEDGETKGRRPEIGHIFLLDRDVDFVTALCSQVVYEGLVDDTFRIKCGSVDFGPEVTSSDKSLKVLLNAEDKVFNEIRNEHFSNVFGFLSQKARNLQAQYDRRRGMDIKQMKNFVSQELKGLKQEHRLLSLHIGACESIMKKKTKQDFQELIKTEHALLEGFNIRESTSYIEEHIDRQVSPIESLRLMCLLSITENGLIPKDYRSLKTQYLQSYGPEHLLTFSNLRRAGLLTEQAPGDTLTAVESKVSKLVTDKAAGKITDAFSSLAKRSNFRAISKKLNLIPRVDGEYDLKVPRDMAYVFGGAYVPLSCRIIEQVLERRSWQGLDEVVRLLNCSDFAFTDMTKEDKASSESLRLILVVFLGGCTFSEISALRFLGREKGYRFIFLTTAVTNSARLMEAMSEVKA
inactive: [1] -0.129 | volasertib -0.378 | epoxomicin 0.022 | [3] -0.065 | [4] -0.039 | [5] 0.048 | rosiglitazone 0.073 | [6] 0.091 | [7] -0.218 | saracatinib -0.088 | sotrastaurin -0.117 | alvocidib -0.008 | Tubastatin A 0.039 | [8] -0.071 | defactinib -0.078 | rucaparib 0.196 | [9] 0.052 | encorafenib 0.111 | [10] -0.058
active: [2] 0.284

TUBAL3 (UniProt A6NHL2)
active: rucaparib -0.51
inactive: [1] 0.144 | volasertib -0.497 | [2] -0.052 | epoxomicin -0.11 | [3] -0.023 | [4] -0.013 | [5] -0.061 | rosiglitazone 0.139 | [6] 0.03 | [7] -0.067 | saracatinib -0.074 | sotrastaurin -0.054 | alvocidib 0.058 | Tubastatin A -0.003 | [8] -0.125 | defactinib -0.069 | [9] 0.067 | encorafenib 0.187 | [10] -0.057

UBR2 (UniProt Q8IWV8)
inactive: [1] 0.046 | volasertib -0.104 | [2] -0.004 | epoxomicin 0.196 | [3] -0.026 | [4] -0.039 | [5] -0.076 | rosiglitazone 0.063 | [6] 0.114 | [7] -0.063 | saracatinib -0.065 | sotrastaurin -0.024 | alvocidib 0.132 | Tubastatin A 0.098 | [8] -0.014 | defactinib -0.052 | rucaparib -0.012 | [9] 0.145 | encorafenib 0.143 | [10] 0.085

TSEN2 (UniProt Q8NCE0)
Sequence of UniProt Q8NCE0 (Q8NCE0 whole entry, looked up): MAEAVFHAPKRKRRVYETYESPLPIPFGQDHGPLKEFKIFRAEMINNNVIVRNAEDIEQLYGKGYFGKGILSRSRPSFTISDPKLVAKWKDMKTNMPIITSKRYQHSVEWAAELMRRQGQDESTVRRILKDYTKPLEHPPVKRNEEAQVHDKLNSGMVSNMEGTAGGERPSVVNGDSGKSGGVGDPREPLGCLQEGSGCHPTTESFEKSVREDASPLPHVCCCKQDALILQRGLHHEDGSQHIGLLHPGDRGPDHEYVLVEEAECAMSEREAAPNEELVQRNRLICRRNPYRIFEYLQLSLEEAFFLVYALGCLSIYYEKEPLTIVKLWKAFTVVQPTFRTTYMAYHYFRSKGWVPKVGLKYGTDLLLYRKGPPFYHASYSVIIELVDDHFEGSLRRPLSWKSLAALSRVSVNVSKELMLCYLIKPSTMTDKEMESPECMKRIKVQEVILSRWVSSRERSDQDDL
inactive: [1] -0.019 | volasertib -0.146 | [2] 0.053 | epoxomicin 0.078 | [3] -0.021 | [4] -0.082 | [5] 0.086 | rosiglitazone 0.077 | [6] -0.04 | [7] 0.034 | saracatinib -0.014 | sotrastaurin -0.186 | alvocidib -0.044 | Tubastatin A -0.024 | [8] -0.042 | defactinib -0.009 | rucaparib 0.007 | [9] -0.005 | encorafenib -0.068 | [10] -0.049

TOMM5 isoform 2 (UniProt Q8N4H5)
Sequence of UniProt Q8N4H5 (Q8N4H5 whole entry, looked up): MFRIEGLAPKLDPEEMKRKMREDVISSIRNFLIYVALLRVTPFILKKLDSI
inactive: [1] -0.003 | volasertib -0.032 | [2] -0.049 | [3] 0.05 | [4] 0.039 | [5] -0.046 | rosiglitazone -0.017 | [6] 0.041 | [7] 0.116 | saracatinib -0.033 | sotrastaurin 0.064 | alvocidib 0.012 | Tubastatin A 0.027 | [8] 0.059 | defactinib 0.01 | rucaparib -0.033 | [9] -0.031 | encorafenib -0.036 | [10] 0.049
active: epoxomicin 0.538

XPO1 (UniProt O14980)
Sequence of UniProt O14980 (O14980 whole entry, looked up): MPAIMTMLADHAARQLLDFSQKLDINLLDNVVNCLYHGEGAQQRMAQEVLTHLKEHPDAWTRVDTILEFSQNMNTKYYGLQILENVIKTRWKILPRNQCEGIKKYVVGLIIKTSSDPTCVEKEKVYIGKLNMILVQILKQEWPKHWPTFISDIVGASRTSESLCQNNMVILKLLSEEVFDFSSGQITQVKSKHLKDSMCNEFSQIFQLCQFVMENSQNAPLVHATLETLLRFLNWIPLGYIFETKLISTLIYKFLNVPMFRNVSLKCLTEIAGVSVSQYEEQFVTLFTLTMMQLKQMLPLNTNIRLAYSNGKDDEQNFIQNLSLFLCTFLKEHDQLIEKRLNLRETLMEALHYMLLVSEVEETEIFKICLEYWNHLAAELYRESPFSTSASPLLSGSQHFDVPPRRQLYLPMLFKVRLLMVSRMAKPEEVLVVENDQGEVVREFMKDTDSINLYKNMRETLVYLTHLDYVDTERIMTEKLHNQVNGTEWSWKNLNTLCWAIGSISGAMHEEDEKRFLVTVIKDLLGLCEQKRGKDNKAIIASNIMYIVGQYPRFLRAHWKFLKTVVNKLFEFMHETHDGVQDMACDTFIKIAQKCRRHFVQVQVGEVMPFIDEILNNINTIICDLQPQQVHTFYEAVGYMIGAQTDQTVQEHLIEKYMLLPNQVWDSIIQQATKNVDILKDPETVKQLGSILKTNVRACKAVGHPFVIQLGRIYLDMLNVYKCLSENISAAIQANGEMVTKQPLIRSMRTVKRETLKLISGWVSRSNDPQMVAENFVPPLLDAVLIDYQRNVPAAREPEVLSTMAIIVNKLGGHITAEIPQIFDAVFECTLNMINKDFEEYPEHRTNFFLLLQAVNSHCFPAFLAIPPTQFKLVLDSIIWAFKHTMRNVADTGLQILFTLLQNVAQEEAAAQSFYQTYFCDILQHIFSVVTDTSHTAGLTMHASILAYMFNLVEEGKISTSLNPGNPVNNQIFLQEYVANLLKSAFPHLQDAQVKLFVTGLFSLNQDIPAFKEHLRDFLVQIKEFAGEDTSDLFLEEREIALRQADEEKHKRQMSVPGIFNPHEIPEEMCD
active: volasertib -0.546 | [7] -0.343
inactive: [1] -0.175 | [2] 0.085 | epoxomicin 0.023 | [3] -0.049 | [4] -0.13 | [5] 0.058 | rosiglitazone 0.077 | [6] -0.033 | saracatinib 0.003 | sotrastaurin -0.088 | alvocidib -0.096 | Tubastatin A 0.001 | [8] -0.028 | defactinib -0.093 | rucaparib -0.012 | [9] 0.02 | encorafenib 0.094 | [10] -0.041

VRK2 (UniProt Q86Y07)
Sequence of UniProt Q86Y07 (Q86Y07 whole entry, looked up): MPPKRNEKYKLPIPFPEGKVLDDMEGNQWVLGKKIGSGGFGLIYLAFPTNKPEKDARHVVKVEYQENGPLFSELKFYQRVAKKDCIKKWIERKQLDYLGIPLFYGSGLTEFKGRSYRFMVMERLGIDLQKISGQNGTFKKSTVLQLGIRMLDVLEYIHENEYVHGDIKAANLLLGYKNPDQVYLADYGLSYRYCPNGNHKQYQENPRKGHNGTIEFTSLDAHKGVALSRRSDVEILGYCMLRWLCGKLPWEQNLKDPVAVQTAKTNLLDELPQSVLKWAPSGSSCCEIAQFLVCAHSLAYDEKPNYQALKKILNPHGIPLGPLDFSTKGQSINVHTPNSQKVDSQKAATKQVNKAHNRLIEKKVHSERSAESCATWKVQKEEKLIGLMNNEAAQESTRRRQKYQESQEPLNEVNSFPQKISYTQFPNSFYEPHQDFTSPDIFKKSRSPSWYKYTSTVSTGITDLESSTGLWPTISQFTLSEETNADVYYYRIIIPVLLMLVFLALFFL
inactive: [1] 0.034 | volasertib -0.049 | [2] 0.054 | epoxomicin 0.021 | [3] -0.072 | [4] -0.005 | [5] -0.009 | rosiglitazone 0.019 | [6] -0.04 | saracatinib -0.036 | sotrastaurin 0.075 | Tubastatin A 0.014 | [8] -0.102 | defactinib 0.106 | rucaparib -0.039 | [9] -0.017 | encorafenib -0.001 | [10] -0.092
active: [7] 0.229 | alvocidib 0.4

TNFRSF10A (UniProt O00220)
inactive: [1] 0.046 | volasertib 0.001 | [2] -0.02 | epoxomicin -0.047 | [3] -0.037 | [4] -0.104 | [5] -0.123 | rosiglitazone -0.053 | [6] -0.02 | [7] -0.007 | saracatinib -0.038 | sotrastaurin -0.012 | alvocidib 0.02 | Tubastatin A 0.04 | [8] -0.052 | defactinib 0.039 | rucaparib 0.017 | [9] 0.02 | encorafenib 0.031 | [10] 0.056

UGDH (UniProt O60701)
Sequence of UniProt O60701 (O60701 whole entry, looked up): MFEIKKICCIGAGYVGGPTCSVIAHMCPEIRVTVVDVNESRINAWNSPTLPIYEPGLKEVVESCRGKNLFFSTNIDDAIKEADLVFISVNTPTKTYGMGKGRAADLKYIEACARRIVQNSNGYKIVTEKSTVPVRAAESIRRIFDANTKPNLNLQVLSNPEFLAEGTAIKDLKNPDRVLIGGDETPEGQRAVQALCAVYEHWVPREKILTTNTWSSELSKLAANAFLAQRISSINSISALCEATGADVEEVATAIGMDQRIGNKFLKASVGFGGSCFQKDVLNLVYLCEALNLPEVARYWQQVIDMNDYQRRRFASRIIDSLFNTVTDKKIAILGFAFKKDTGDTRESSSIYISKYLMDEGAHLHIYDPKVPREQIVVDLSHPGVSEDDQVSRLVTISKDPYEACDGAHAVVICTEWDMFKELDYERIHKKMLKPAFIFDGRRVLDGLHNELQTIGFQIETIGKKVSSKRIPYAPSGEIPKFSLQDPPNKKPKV
inactive: [1] -0.041 | volasertib -0.128 | [2] 0.11 | epoxomicin 0.064 | [3] -0.076 | [4] 0.031 | [5] 0.05 | rosiglitazone -0.034 | [6] -0.113 | [7] -0.106 | saracatinib -0.036 | alvocidib -0.273 | Tubastatin A 0.004 | [8] -0.085 | defactinib -0.209 | rucaparib -0.089 | [9] 0.074 | encorafenib 0.087 | [10] -0.038
active: sotrastaurin -0.284
